The experiment in a line: NCI Yeast Anticancer Drug Screen. Data for the bub3 strain (AID 167). To be noted: S. cerevisiae bub3 mutant strain, active compounds read high. The protocol:
Growth inhibition of yeast strains with defined genetic alterations is measured as a screen for potential anti-cancer activity. Selected strains with alterations in DNA damage repair or cell cycle control were exposed to compounds and growth inhibition was measured relative to vehicle treated controls. The strain used in this assay is bub3

[1] abbreviates: at 5.0 µM (retest, dose inferred, filed as 0.5).
Where [2] appears, read: at 50.0 µM (retest, dose inferred, filed as 5.0).

SMILES strings stand for the structures. About 79,000 compounds went through this panel and 15% of them were active in at least one assay; those are over-represented in the sample as a whole. Values without a mark were called inactive. The source made the active and inactive calls. Cut-off read from the data, not from the text of the source: active = growth inhibition above about 70%; inactive = the rest.

Turning to `CCN(CC)CCBr`, the growth inhibition runs as follows: (at 1.2 µM) 0%; (at 3.7 µM) -3%; under setting [1], -3%; (at 11.0 µM) -7%; (at 33.0 µM) -6%; under setting [2], -7%. Also, the growth inhibition is -11.4% (at 50.0 µM) and -16% (at 100.0 µM).
On to `CCNC(=O)OCC1C2=C(C(=O)C(C)=C(N)C2=O)N2CC3C(N3C)C12OC` (centres undefined), for which the growth inhibition by setting is: (at 1.2 µM) 13%; (at 3.7 µM) 9%; under setting [1], 21%; (at 11.0 µM) 10%; (at 33.0 µM) 36%; under setting [2], 50%. The growth inhibition by setting is: (at 50.0 µM) 21.8%; (at 100.0 µM) 71% (active).
As for `Cn1cnc(N)c1C(=N)[Se]`, the growth inhibition (at 1.2 µM) was 4%; the growth inhibition (at 3.7 µM) was 15%; the growth inhibition under setting [1] is -67%; the growth inhibition (at 11.0 µM) is 80% (active); the growth inhibition (at 33.0 µM) is 97% (active); the growth inhibition under setting [2] is 64%. Also, the growth inhibition by setting is: (at 50.0 µM) 78.2% (active); (at 100.0 µM) 94% (active).
For the molecule `C/C(CCl)=N/NC1=NC(c2ccccc2Cl)P(=O)(NCCCNP2(=O)SC(N/N=C(/C)CCl)=NC2c2ccccc2Cl)S1` (centres undefined), the growth inhibition reads like this: (at 1.2 µM) 0%; (at 3.7 µM) -5%; under setting [1], -32%; (at 11.0 µM) 0%; (at 33.0 µM) 25%; under setting [2], 61%. In addition, the growth inhibition is, setting by setting: (at 50.0 µM) 95.2% (active); (at 100.0 µM) 18%.
As for `COc1c(Br)cc(/C=C(/C)[N+](=O)[O-])cc1Br`, the growth inhibition was 46% under setting [1], 79% (active) under setting [2] and 91.8% (active) (at 50.0 µM).
Regarding `COC12[C@@H]3N[C@@H]3CN1C1=C(C(=O)C(NCCSSCCNC3=C(C)C(=O)C4=C(C3=O)C(COC(N)=O)[C@]3(OC)C5N[C@@H]5CN43)=C(C)C1=O)[C@@H]2COC(N)=O` (some centres undefined), the growth inhibition runs as follows: under setting [1], 17%; under setting [2], 52%; (at 50.0 µM) -8.85%.
Regarding `CC(=O)O[C@H]1CC[C@H]2[C@@H]3CC[C@H]4CC(=O)CC[C@@H]4[C@H]3CC[C@]12C`, the growth inhibition is, setting by setting: under setting [1], 4%; under setting [2], 7%; (at 50.0 µM) 61.5%.
Turning to `CN(C)CCN(C)P12(Oc3ccccc3O1)Oc1c(Cl)c(Cl)c(Cl)c(Cl)c1O2`, the growth inhibition is, setting by setting: under setting [1], -10%; under setting [2], 12%; (at 50.0 µM) 99.1% (active).

(Values after PubChem BioAssay (NCI).)
